# Experimental data from PubChem BioAssay.
# Calls of active or inactive are those of the source.
# How the values were obtained:
# [1] = compound effects on lung adenocarcinoma cell viability – A549, calcein-AM fluorescence, 48 h, basal, profiling panel (AID 1162); conditions: higher = more signal
# [2] = compound effects on differentiated 3T3-L1 adipocyte viability – cell-based, 3T3-L1 adipocytes, calcein-AM fluorescence, 48 h, basal, profiling panel (AID 1163); conditions: 3T3-L1 adipocytes viability, higher = more signal
# [3] = compound effects on hepatocellular carcinoma cell viability – HepG2, calcein-AM fluorescence, 48 h, basal, profiling panel (AID 1164); conditions: higher = more signal
# [4] = compound effects on multiple myeloma cell viability – MM1S, calcein-AM fluorescence, 48 h, basal, profiling panel (AID 1165); conditions: higher = more signal
# [5] = calcein-AM signal in unstimulated myeloma cells – cell-based, calcein-AM fluorescence, 48 h, PK04 Diversity Set, profiling panel (AID 1166); conditions: RPMI8226 myeloma viability, higher = more signal;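 further: cells grown under basal conditions without added stimulus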
# [6] = JC-1 mitochondrial signal, unstimulated HepG2 cells – cell-based, JC-1 fluorescence, 24 h, 100 nL compound, profiling panel (AID 1167); conditions: HepG2 mitochondrial potential, higher = more signal
# [7] = JC-1 mitochondrial signal, unstimulated adipocytes – cell-based, JC-1 fluorescence, 3T3-L1 adipocytes, 24 h, 100 nL compound, profiling panel (AID 1168); conditions: JC-1 mitochondrial fluorescence, higher = more signal, called active from +8 up or from −8 down
# [8] = JC-1 mitochondrial signal, unstimulated myeloma cells – cell-based, JC-1 fluorescence, RPMI8226, 24 h, 100 nL compound, profiling panel (AID 1169); conditions: JC-1 mitochondrial potential fluorescence, higher = more signal
# [9] = JC-1 mitochondrial signal, unstimulated MM1S myeloma – cell-based, JC-1 fluorescence, 24 h, 100 nL compound, profiling panel (AID 1170); conditions: MM1S mitochondrial potential, higher = more signal
# [10] = resazurin metabolic signal in A549 cells – cell-based, resazurin fluorescence, 24 h, PK04 Diversity Set, profiling panel (AID 1171); conditions: A549 viability, higher = more signal, called active from +8 up or from −8 down
# Further: test concentration not given here.
SMILES,z-score [1],z-score [2],z-score [3],z-score [4],z-score [5],z-score [6],z-score [7],z-score [8],z-score [9],z-score [10]
CC(C)C[C@@H]1NC(=O)[C@H]2C[C@@H](C(=O)NCCCCCCN)[C@@H](c3ccc(O)cc3)N2C1=O,-0.145,0.106,-0.766,-0.495,-0.953,0.414,-0.217 (inactive),-0.279,0.861,-0.939 (inactive)
O=C(C1N=C(c2ccc(OCCCO)cc2)N(c2ccccc2)O1)N1CCOCC1 (stereo not given),0.895,0.349,0.0818,0.932,1.22,0.0222,0.645 (inactive),-1.06,-1.05,0.298 (inactive)
Cc1ccc(S[C@]2(C(=O)NC3CC3)CC(=O)N(C3Cc4ccccc4C3)[C@@H]2c2ccc(CO)cc2)cc1,3.2,0.785,1.51,0.498,0.244,2.78,0.569 (inactive),0.763,-0.0488,-1.23 (inactive)
C#CCN(Cc1ccccc1Br)C(/C=C/c1ccccc1)CO (stereo not given),-3.65,-0.011,-3.95,-3.26,-4.12,-2.83,0.165 (inactive),-1.2,-1.21,-0.411 (inactive)
C=CC[C@]1(C(=O)N2CCCCC2)N=C(c2ccc(OCCCO)cc2)O[C@H]1c1ccccc1,0.396,0.0234,-0.426,-2.35,-1.35,0.53,-0.0613 (inactive),-1.16,0.447,2.72 (inactive)
CC(C)N1C(=O)c2ccccc2[C@](C)(C(=O)NCc2ccccc2)[C@@H]1c1ccc(CO)cc1,0.82,0.48,-0.699,-0.656,-0.0073,-0.265,-0.426 (inactive),-0.833,-0.472,-0.0838 (inactive)
COCC(=C=CC[C@H](O)c1ccccc1OCCO)C[C@H](O)c1cc(Cl)cc(Cl)c1O,-2.79,-4.68,-2.64,-2.93,-3.02,-0.775,1.66 (inactive),-0.57,-1.88,-3.06 (inactive)
C[N+](C)(C)CCCC[C@@H]1NC(=O)[C@@H]2C[C@H](C(=O)NCCCCCN)[C@H](c3cccc(OCCO)c3)N2C1=O,1.53,0.698,1.45,0.423,0.16,1.03,-0.117 (inactive),0.0947,-0.198,0.0718 (inactive)
CN1C(=O)C2C=CC(C(O)c3ccccc3)N(Nc3ccccc3)C2C1=O (stereo not given),-1.3,-0.559,-0.761,-1.4,0.362,-1.69,-0.441 (inactive),0.636,-0.207,-1.26 (inactive)
COc1ccc(CCN2C(=O)[C@@]3(c4ccc([N+](=O)[O-])cc4)CC(=O)N(C4CCCCC4)[C@@H]3c3ccc(CO)cc32)cc1,0.315,-1.26,-0.331,0.199,0.306,-1.65,-0.937 (inactive),-0.694,-0.838,-0.113 (inactive)
C=CCC(OC(C)=O)[C@@H]1[C@@H](N(Cc2cccc3ccccc23)C(=O)c2ccc(-c3ccccc3)cc2)c2cc(OCCCO)ccc2N1C(=O)Cc1ccc(OC)cc1 (stereo not given in full),1.29,1.66,0.68,-0.169,0.516,2.05,0.324 (inactive),-0.217,-0.179,1.54 (inactive)
CC(C)C(=C=CC[C@@H](O)c1ccccc1OCCO)CCO,0.855,-1.23,-0.902,-0.314,0.168,-1.03,0.235 (inactive),0.719,-0.0293,0.215 (inactive)
CCCN1C(=O)[C@]2(CCS(=O)(=O)c3ccccc3)N=C(c3ccc(OCCCO)cc3)O[C@@H]2c2ccccc21,1.27,1.86,-0.801,0.0361,-1.97,0.28,-0.494 (inactive),-0.917,-1.28,-1.57 (inactive)
O=C1O[C@H](c2ccccc2)[C@H](c2ccccc2)N2[C@H]1[C@@H](C(=O)Nc1nc3ccccc3s1)[C@]1(C(=O)Nc3ccc(C#CCCO)cc31)[C@H]2c1ccc(OCCO)cc1,0.233,0.205,1.03,-0.265,0.743,-3.28,0.491 (inactive),-0.995,-1.49,0.441 (inactive)
COc1cc2c(cc1O)C=[N+](Cc1cccc(OC(F)(F)F)c1)CC2,1.45,0.0197,1.2,1.25,0.346,1.01,0.0547 (inactive),0.145,-0.471,-1.68 (inactive)
COc1ccc([C@H]2C[C@H]3C(Br)=C[C@@H]2C(=O)[C@]32CO2)cc1,0.321,0.0531,-0.193,-2.75,-1.55,-0.262,0.558 (inactive),-0.556,-0.914,0.217 (inactive)
